# The source made the active and inactive calls. Rule for the calls: active = hit-call score of the fitted dose curve at least 0.9, where 1 is the maximum; inactive = score below 0.9.
# Experiments:
# Settings in all cases: mRNA level, 48 h; actives raise or lower the signal
# [1] = read-out: Cytochrome P450 3A4 (Homo sapiens) (UniProt P08684); assay: LTEA_HepaRG_CYP3A4: Life Technologies and Expression Analysis (LTEA) Assay for CYP3A4 using HepaRG (AID 2283487)
# Summary of the method: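 CYP3A4 transcript measured by TaqMan qRT-PCR and normalized to three housekeeping genes after 48 h chemical exposure of human HepaRG cells. Top concentration 100 uM, half-log steps, 0.5% DMSO vehicle; gain or loss fitted against DMSO baseline.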
# [2] = read-out: DNA damage-inducible transcript 3 (DDIT3), DDIT3 (gene 1649); assay: LTEA_HepaRG_DDIT3: Life Technologies and Expression Analysis (LTEA) Assay for DNA damage-inducible transcript 3 (DDIT3) using HepaRG (AID 2283488)
# Summary of the method: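 Eight-point concentration-response (100 uM highest, half-log dilutions) in HepaRG, 48 h, duplicate wells. Endpoint: qRT-PCR mRNA, normalized (ACTB, GAPDH, POLR2A), bidirectional fitting with DMSO as baseline.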
# [3] = read-out: Pro-epidermal growth factor (Homo sapiens) (UniProt P01133); assay: LTEA_HepaRG_EGF: Life Technologies and Expression Analysis (LTEA) Assay for Epidermal growth factor (EGF) using HepaRG (AID 2283489)
# Summary of the method: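 EGF transcript measured by Fluidigm TaqMan qRT-PCR with three housekeeping genes for normalization, 48 h after dosing HepaRG cultures in duplicate (top 100 uM, half-log steps, 0.5% DMSO vehicle). Gain or loss relative to DMSO fitted.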
# [4] = read-out: Early growth response protein 1 (EGR1) transcription factor, EGR1 (gene 1958); assay: LTEA_HepaRG_EGR1: Life Technologies and Expression Analysis (LTEA) Assay for Early growth response protein 1 (EGR1) transcription factor using HepaRG (AID 2283490)
# Summary of the method: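 EGR1 expression change in human HepaRG after 48 h chemical exposure, assessed by housekeeping-normalized qRT-PCR; concentration-response up to 100 uM, fitted in both directions against DMSO controls.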
# [5] = read-out: Ezrin (EZR), EZR (gene 7430); assay: LTEA_HepaRG_EZR: Life Technologies and Expression Analysis (LTEA) Assay for Ezrin (EZR) using HepaRG (AID 2283491)
# Summary of the method: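 HepaRG, 48 h chemical exposure, 8-pt half-log series from 100 uM, 0.5% DMSO vehicle, duplicates. Read-out: EZR mRNA by TaqMan qRT-PCR (Fluidigm array), housekeeping-normalized; bidirectional curve fit vs DMSO baseline.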
# [6] = read-out: Cytochrome P450 3A7 (Homo sapiens) (UniProt P24462); assay: LTEA_HepaRG_CYP3A7: Life Technologies and Expression Analysis (LTEA) Assay for CYP3A7 using HepaRG (AID 2283492)
# Summary of the method: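 CYP3A7 transcript measured by qRT-PCR (ACTB, GAPDH, POLR2A normalization) after 48 h chemical exposure of HepaRG cells in duplicate. Eight half-log concentrations, maximum 100 uM, 0.5% DMSO vehicle; bidirectional curve fitting against DMSO baseline.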
# CYP3A5 (gene 1577) = assay: LTEA_HepaRG_CYP3A5: Life Technologies and Expression Analysis (LTEA) Assay for CYP3A5 using HepaRG (AID 2283493)
# Summary of the method: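 Readout was CYP3A5 mRNA by qRT-PCR. HepaRG cultures were exposed for 48 h in serum-free induction medium to chemicals at up to 100 uM, and responses were fitted in both directions relative to DMSO vehicle.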
# [7] = read-out: Fatty Acid-Binding Protein 1 (FABP1), FABP1 (gene 2168); assay: LTEA_HepaRG_FABP1: Life Technologies and Expression Analysis (LTEA) Assay for Fatty Acid-Binding Protein 1 (FABP1) using HepaRG (AID 2283494)
# Summary of the method: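 Values reflect bidirectional concentration-response fitting of FABP1 mRNA change against 0.5% DMSO controls. Human HepaRG cultures received eight half-log doses (top 100 uM) for 48 h; expression quantified by TaqMan qRT-PCR with housekeeping-gene normalization.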
# [8] = read-out: Cytochrome P450 7A1 (Homo sapiens) (UniProt P22680); assay: LTEA_HepaRG_CYP7A1: Life Technologies and Expression Analysis (LTEA) Assay for Cytochrome P450 7A1 (CYP7A1) using HepaRG (AID 2283496)
# Summary of the method: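 Using 0.5% DMSO as vehicle and baseline, chemicals were tested in duplicate over an 8-point range from 100 uM on HepaRG cells for 48 h; qRT-PCR signals were normalised to ACTB, GAPDH and POLR2A.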
# [9] = read-out: Glutathione S-Transferase (GSTA2), GSTA2 (gene 2939); assay: LTEA_HepaRG_GSTA2: Life Technologies and Expression Analysis (LTEA) Assay for Glutathione S-Transferase (GSTA2) using HepaRG (AID 2283497)
# Summary of the method: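 Oxidative-stress marker GSTA2 is quantified by TaqMan qRT-PCR in HepaRG cultures treated 48 h across an eight-point range to 100 uM. Expression is normalized to endogenous controls and compared with 0.5% DMSO vehicle.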
# [10] = read-out: Glutamate-cysteine ligase catalytic (GCLC), GCLC (gene 2729); assay: LTEA_HepaRG_GCLC: Life Technologies and Expression Analysis (LTEA) Assay for Glutamate-cysteine ligase catalytic (GCLC) using HepaRG (AID 2283498)
# Summary of the method: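 Oxidative-stress marker GCLC is measured as mRNA change in human HepaRG liver cells after 48 h chemical treatment in 0.5% DMSO, eight concentrations from 100 uM. Activity is fitted bidirectionally against vehicle.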
# [11] = read-out: growth arrest and DNA damage 45 (GADD45G), GADD45G (gene 10912); assay: LTEA_HepaRG_GADD45G: Life Technologies and Expression Analysis (LTEA) Assay for growth arrest and DNA damage 45 (GADD45G) using HepaRG (AID 2283499)
# Summary of the method: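 GADD45G transcript level by qRT-PCR (housekeeping-normalized: ACTB, GAPDH, POLR2A) after 48 h chemical treatment of a single HepaRG lot in serum-free induction medium; eight-point half-log series up to 100 uM in 0.5% DMSO, duplicates, up- or down-regulation scored.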
# [12] = read-out: Glutamate-cysteine ligase regulatory (GCLM), GCLM (gene 2730); assay: LTEA_HepaRG_GCLM: Life Technologies and Expression Analysis (LTEA) Assay for Glutamate-cysteine ligase regulatory (GCLM) using HepaRG (AID 2283500)
# Summary of the method: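 In this multiplexed HepaRG gene-expression assay, GCLM mRNA change after 48 h treatment (8 concentrations, max 100 uM) was scored against DMSO by bidirectional curve fitting.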
# [13] = read-out: Glutathione S-transferase M3 (GSTM3), GSTM3 (gene 2947); assay: LTEA_HepaRG_GSTM3: Life Technologies and Expression Analysis (LTEA) Assay for Glutathione S-transferase M3 (GSTM3) using HepaRG (AID 2283501)
# Summary of the method: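 GSTM3 transcript levels came from Fluidigm TaqMan qRT-PCR normalized to three housekeeping genes, fitted in both directions against DMSO. HepaRG cultures received chemicals for 48 h in serum-free induction medium (0.5% DMSO), 8 half-log concentrations up to 100 uM, duplicate.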
# [14] = read-out: Heat shock 70 kDa protein 1 (HSPA1A), gene 3303; assay: LTEA_HepaRG_HSPA1A: Life Technologies and Expression Analysis (LTEA) Assay for Heat shock 70 kDa protein 1 (HSPA1A) using HepaRG (AID 2283502)
# Summary of the method: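 An oxidative-stress marker readout: HepaRG cells treated 48 h in duplicate with an eight-point series (highest 100 uM) had HSPA1A mRNA quantified by TaqMan qRT-PCR. Activity was fitted in both directions using 0.5% DMSO as baseline.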
# [15] = read-out: Hypoxia-inducible factor 1-alpha (Homo sapiens) (UniProt Q16665); assay: LTEA_HepaRG_HIF1A: Life Technologies and Expression Analysis (LTEA) Assay for Hypoxia-inducible factor 1 (HIF1A) Trancription factor using HepaRG (AID 2283503);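 note: HIF1A transcript by TaqMan qRT-PCR normalized to ACTB GAPDH and POLR2A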
# Summary of the method: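 Gain- or loss-of-signal HIF1A mRNA changes are fitted against a DMSO baseline. HepaRG cultures receive eight concentrations, highest 100 uM, for 48 h in serum-free induction medium with 0.5% DMSO.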
# [16] = read-out: 3-Hydroxy-3-Methylglutaryl-CoA Synthase 2 (HMGCS2), HMGCS2 (gene 3158); assay: LTEA_HepaRG_HMGCS2: Life Technologies and Expression Analysis (LTEA) Assay for 3-Hydroxy-3-Methylglutaryl-CoA Synthase 2 (HMGCS2) using HepaRG (AID 2283504)
# Summary of the method: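 Readout is HMGCS2 transcript by qRT-PCR, housekeeping-normalised (ACTB/GAPDH/POLR2A) and fitted bidirectionally against 0.5% DMSO. Differentiated HepaRG cells received chemicals 48 h, duplicate wells, eight half-log concentrations topping at 100 uM.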
# HGF (gene 3082) = assay: LTEA_HepaRG_HGF: Life Technologies and Expression Analysis (LTEA) Assay for Hepatocyte Growth Facto (HGF) using HepaRG (AID 2283505)
# Summary of the method: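 HGF transcript was quantified by TaqMan qRT-PCR against three housekeeping genes after 48 h treatment of HepaRG cells. Exposure ran in duplicate over eight half-log steps topping at 100 uM in 0.5% DMSO vehicle.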
# [17] = read-out: Insulin Like Growth Factor 1 (IGF1), IGF1 (gene 3479); assay: LTEA_HepaRG_IGF1: Life Technologies and Expression Analysis (LTEA) Assay for Insulin Like Growth Factor 1 (IGF1) using HepaRG (AID 2283506)
# Summary of the method: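 Endpoint: IGF1 mRNA change by qRT-PCR, housekeeping-normalized, fitted bidirectionally relative to 0.5% DMSO vehicle. Human HepaRG cells were treated 48 h in serum-free induction medium, eight half-log concentrations topping at 100 uM.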
# [18] = read-out: Cytochrome P450 4A22 (Homo sapiens) (UniProt Q5TCH4); assay: LTEA_HepaRG_CYP4A22: Life Technologies and Expression Analysis (LTEA) Assay for Cytochrome P450 4A22 (CYP4A22) using HepaRG (AID 2283495)
# Summary of the method: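 Gene expression measured by qRT-PCR against three housekeeping genes (ACTB, GAPDH, POLR2A), with gain or loss fitted relative to 0.5% DMSO vehicle. HepaRG cultures received 48 h chemical treatment, top concentration 100 uM, half-log steps, duplicate wells.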
# Sequence of Cytochrome P450 3A7 (Homo sapiens) (P24462 whole entry, looked up): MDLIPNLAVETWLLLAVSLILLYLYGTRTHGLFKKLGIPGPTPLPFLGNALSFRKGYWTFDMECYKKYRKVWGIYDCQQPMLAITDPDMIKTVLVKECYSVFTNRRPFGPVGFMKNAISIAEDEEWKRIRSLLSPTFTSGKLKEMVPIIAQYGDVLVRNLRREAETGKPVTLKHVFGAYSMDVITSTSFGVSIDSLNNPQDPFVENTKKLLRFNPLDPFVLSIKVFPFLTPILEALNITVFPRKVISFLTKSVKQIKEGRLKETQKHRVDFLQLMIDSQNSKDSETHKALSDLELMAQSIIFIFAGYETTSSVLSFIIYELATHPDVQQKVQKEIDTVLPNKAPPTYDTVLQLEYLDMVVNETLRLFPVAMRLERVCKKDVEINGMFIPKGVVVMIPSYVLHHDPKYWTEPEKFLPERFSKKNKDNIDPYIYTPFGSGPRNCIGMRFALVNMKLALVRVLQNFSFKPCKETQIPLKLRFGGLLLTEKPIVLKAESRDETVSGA
# Sequence of Hypoxia-inducible factor 1-alpha (Homo sapiens) (Q16665 whole entry, looked up): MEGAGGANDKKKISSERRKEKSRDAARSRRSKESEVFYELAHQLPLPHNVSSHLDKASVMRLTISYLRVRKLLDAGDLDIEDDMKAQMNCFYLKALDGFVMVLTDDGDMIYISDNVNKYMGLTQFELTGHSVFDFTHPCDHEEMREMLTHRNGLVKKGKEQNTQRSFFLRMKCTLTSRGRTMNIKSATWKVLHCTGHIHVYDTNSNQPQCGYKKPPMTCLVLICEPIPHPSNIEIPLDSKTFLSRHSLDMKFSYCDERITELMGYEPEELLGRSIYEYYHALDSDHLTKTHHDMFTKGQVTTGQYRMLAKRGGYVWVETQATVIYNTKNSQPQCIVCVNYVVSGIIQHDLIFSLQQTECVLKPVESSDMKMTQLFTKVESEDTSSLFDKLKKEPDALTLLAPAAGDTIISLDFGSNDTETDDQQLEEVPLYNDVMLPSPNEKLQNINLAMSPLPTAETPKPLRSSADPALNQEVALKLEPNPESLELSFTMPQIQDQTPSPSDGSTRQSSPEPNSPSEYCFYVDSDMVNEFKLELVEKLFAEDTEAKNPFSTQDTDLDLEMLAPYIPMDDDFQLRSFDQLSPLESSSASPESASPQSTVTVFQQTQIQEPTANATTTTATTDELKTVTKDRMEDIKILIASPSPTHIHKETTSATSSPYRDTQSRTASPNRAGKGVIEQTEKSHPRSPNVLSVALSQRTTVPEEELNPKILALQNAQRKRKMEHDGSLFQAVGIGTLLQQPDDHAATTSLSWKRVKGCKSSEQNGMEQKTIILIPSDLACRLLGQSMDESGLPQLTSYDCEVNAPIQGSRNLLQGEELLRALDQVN
# Sequence of Cytochrome P450 3A4 (Homo sapiens) (P08684 whole entry, looked up): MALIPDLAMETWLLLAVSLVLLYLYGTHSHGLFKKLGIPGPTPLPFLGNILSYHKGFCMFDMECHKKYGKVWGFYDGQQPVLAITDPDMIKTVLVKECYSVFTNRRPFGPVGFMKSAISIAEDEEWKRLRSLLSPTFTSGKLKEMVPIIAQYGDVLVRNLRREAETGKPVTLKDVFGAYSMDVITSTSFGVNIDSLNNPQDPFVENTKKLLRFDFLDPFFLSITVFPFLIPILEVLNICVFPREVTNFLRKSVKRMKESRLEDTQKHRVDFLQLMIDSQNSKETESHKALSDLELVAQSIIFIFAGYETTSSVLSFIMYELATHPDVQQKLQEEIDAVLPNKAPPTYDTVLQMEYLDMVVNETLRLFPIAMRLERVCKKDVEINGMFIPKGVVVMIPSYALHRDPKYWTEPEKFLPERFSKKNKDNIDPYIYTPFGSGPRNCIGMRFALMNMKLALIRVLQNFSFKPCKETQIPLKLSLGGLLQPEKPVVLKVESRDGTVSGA
structure (smiles),measurement,setting,value
C[C@]12CCC(=O)C=C1CC[C@@H]1[C@@H]2CC[C@@]2(C)[C@H]1CC[C@]2(C)O,outcome,[1],inactive
same,AC50,[2],80 µM (active)
same,outcome,[3],inactive
same,outcome,[4],inactive
same,outcome,[5],inactive
same,outcome,[6],inactive
same,outcome,CYP3A5 (gene 1577),inactive
same,outcome,[7],inactive
same,AC50,[8],1.9 µM (active)
same,outcome,[9],inactive
same,outcome,[10],inactive
same,outcome,[11],inactive
same,outcome,[12],inactive
same,outcome,[13],inactive
same,outcome,[14],inactive
same,outcome,[15],inactive
same,AC50,[16],69 µM (active)
same,outcome,HGF (gene 3082),inactive
same,AC50,[17],11.3 µM (active)
ClC(Cl)=C(c1ccc(Cl)cc1)c1ccc(Cl)cc1,AC50,[1],7.4 µM (active)
same,outcome,[2],inactive
same,outcome,[3],inactive
same,outcome,[4],inactive
same,outcome,[5],inactive
same,AC50,[6],8.96 µM (active)
same,outcome,CYP3A5 (gene 1577),inactive
same,AC50,[7],50 µM (active)
same,outcome,[18],inactive
same,outcome,[8],inactive
same,outcome,[9],inactive
same,outcome,[10],inactive
same,outcome,[11],inactive
same,outcome,[12],inactive
same,outcome,[13],inactive
same,outcome,[15],inactive
same,outcome,HGF (gene 3082),inactive
same,AC50,[17],50 µM (active)
CC#Cc1cc(C)nc(Nc2ccccc2)n1,AC50,[1],28.2 µM (active)
same,outcome,[2],inactive
same,outcome,[3],inactive
same,outcome,[4],inactive
same,outcome,[5],inactive
same,AC50,[6],41.6 µM (active)
same,AC50,CYP3A5 (gene 1577),15.6 µM (active)
same,AC50,[7],13.7 µM (active)
same,AC50,[18],1.05 µM (active)
same,AC50,[8],13.8 µM (active)
same,AC50,[9],28 µM (active)
same,AC50,[10],32.8 µM (active)
same,outcome,[11],inactive
same,AC50,[12],50 µM (active)
same,AC50,[13],14.5 µM (active)
same,outcome,[15],inactive
same,AC50,[16],32.5 µM (active)
same,AC50,HGF (gene 3082),50 µM (active)
CC1=C2C[C@H]3[C@@H](CC=C4C[C@@H](O)CC[C@@]43C)[C@@H]2CC[C@]12O[C@@H]1C[C@H](C)CN[C@H]1[C@H]2C,outcome,[1],inactive
same,outcome,[2],inactive
same,outcome,[3],inactive
same,outcome,[4],inactive
same,outcome,[5],inactive
same,outcome,[6],inactive
same,outcome,CYP3A5 (gene 1577),inactive
same,outcome,[7],inactive
same,outcome,[8],inactive
same,outcome,[9],inactive
same,outcome,[10],inactive
same,outcome,[11],inactive
same,outcome,[12],inactive
same,outcome,[13],inactive
same,outcome,[15],inactive
same,outcome,[16],inactive
same,outcome,HGF (gene 3082),inactive
CC(c1ccc(O)cc1)(c1ccc(O)cc1)c1ccc(O)cc1,AC50,[1],23.6 µM (active)
same,outcome,[2],inactive
same,outcome,[3],inactive
same,AC50,[4],81 µM (active)
same,AC50,[5],38.7 µM (active)
same,AC50,[6],20.7 µM (active)
same,AC50,CYP3A5 (gene 1577),37.1 µM (active)
same,AC50,[7],75.8 µM (active)
same,outcome,[18],inactive
same,AC50,[8],67 µM (active)
same,AC50,[9],37.3 µM (active)
same,AC50,[10],73.4 µM (active)
same,AC50,[11],75.1 µM (active)
same,outcome,[12],inactive
same,outcome,[13],inactive
same,outcome,[15],inactive
same,AC50,[16],85.1 µM (active)
same,AC50,HGF (gene 3082),25.1 µM (active)
CN(C)CCO,outcome,[1],inactive
same,outcome,[2],inactive
same,outcome,[3],inactive
same,outcome,[4],inactive
same,outcome,[5],inactive
same,outcome,[6],inactive
same,outcome,CYP3A5 (gene 1577),inactive
same,outcome,[7],inactive
same,outcome,[18],inactive
same,outcome,[8],inactive
same,outcome,[9],inactive
same,outcome,[10],inactive
same,outcome,[11],inactive
same,outcome,[12],inactive
same,outcome,[13],inactive
same,outcome,[14],inactive
same,outcome,[15],inactive
same,outcome,[16],inactive
same,outcome,HGF (gene 3082),inactive
same,outcome,[17],inactive
